In PubChem BioAssay (NCI) one finds growth data, which are given here for 34 compounds.

“And” between values parts separate entries of the source, which are not always exact repeats. Equal values may be shown once. About 83,000 compounds went through this panel and 20% of them were active in at least one assay; those are over-represented in the sample as a whole.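 A percent growth of 40 corresponds to 60% growth inhibition; 0 means no net growth; -100 means all cells died. Active threshold: below 10.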 A number with no mark means an inactive call. The source made the active and inactive calls.

In this experiment the test system is COLO 205 colon. The experiment can be described thus: NCI-60 one-dose screen, 48 h (100 = growth as untreated, 0 = no growth, -100 = all killed). As to conditions: 10 µM unless noted.
Turning to `C=C[C@]1(C)C=C2CC[C@@H]3C(C)(C)C(=O)CC[C@@]3(C)[C@@H]2CC1`, the growth is 116%.

On to `CCN(CC)/C([O-])=c1\cccc\c1=C1\N=C(c2ccccc2)N=C1[n+]1ccc(-c2ccccc2)cc1`, for which the growth is 108%. On to `COc1cc(CNC(=O)CCCC/C=C/C(C)C)ccc1O`, for which the growth is 101% and 111%. On to `CC1=C2[C@@H](CC1)[C@]1(C)O[C@@](C(C)C)(C[C@H]1OC(=O)CO)[C@H]2OC(=O)C1CC1c1ccccc1` (some centres undefined), for which the growth is 107%. As for `O=C1OCC2=C1C(c1cccc(C(F)(F)F)c1)c1cc3c(cc1N2CCO)CCC3` (centres undefined), the figure is -55.2% (active). For the compound `O=C(CCl)N(O)c1ccc(/C=C/c2ccccc2)cc1`, the growth is 92.9% and 83.1%. `N#C/C(=C\c1ccc(Br)cc1)n1nnc2c(F)cccc21`: the growth was -15.9% (active).

Turning to `O=C(/C=C/c1ccccc1)c1cccs1`, the growth is 112% and 120%.

For the compound `COc1ccc(Nc2nn3c(SCC(=O)c4ccc(C)cc4)nnc3s2)cc1`, the growth is 91.8%. As for `Cc1nnc(NS(=O)(=O)c2ccc(N=Nc3ccc(N)nc3N)cc2)s1`, the growth was 110%. The same measure for `O=S(=O)(Nc1cc(Sc2cccc3cccnc23)c(O)c2ccccc12)c1ccc(F)cc1`: -64.6% (active). On to `COc1ccc2c(c1)CCNC21C(=O)Nc2c(Br)cc(Br)cc21` (centres undefined), for which the growth is 112%. Take `CCCn1nc(C(=O)N2CCCCC2)c2c1CCC(N1CCC(c3ccncc3)CC1)C2` (centres undefined): the growth was 115%.

For `C=C1C(=O)O[C@@H]2[C@H]3[C@H](COC(C)=O)[C@@H](OC(C)=O)C[C@H]3C(=C)[C@@H](O)C[C@@H]12`, the growth was 100%. With `CC(=O)N1N=C(c2ccc(F)cc2)CC1c1sc(N(C)Cc2ccccc2)nc1Cl` (centres undefined), the growth is 98.7%.

With `O=C(/C=C/c1ccc([N+](=O)[O-])cc1)c1ccccc1`, the growth is 87.2%.

For the compound `COc1ccc(C(CC(=O)c2ccc3c(c2)OCO3)C(=O)O)cc1OC` (centres undefined), the growth is 122% and 107%. Turning to `CCN1CCN(CC(=O)Nc2nc3ccc(NCc4ccc(C)cc4)cc3s2)CC1`, the growth was 16.3%.

Turning to `Clc1cccc(Nc2ncnc3ccc(-c4cncc(-n5cnnn5)c4)cc23)c1`, the growth was 87.9%.

Consider `CCc1c2c(nc3ccc(OCc4ccc(B5OC(C)(C)C(C)(C)O5)cc4)cc13)-c1cc3c(c(=O)n1C2)COC(=O)[C@]3(O)CC`, for which the growth was 18.8%.

In the case of `COc1ccc(/C=N\Nc2nc(SCC(C)C)nc(-c3ccc(OC)cc3)c2C#N)cc1`, the growth was 50.1%. Turning to `COc1cc2nc3cc([N+](=O)[O-])ccc3c(NCCNCC(C)(C)O)c2cc1OC`, the growth is -70.1% (active). For `COc1ccc(C(=O)c2ccc(OC)c(OC)c2OC)cc1`, the growth was 3.87% (active) and -14.7% (active). With `N=C1/C(=C2\NC3C=CC=CC3S2)C(c2ccc(Cl)cc2)C2C(=O)N(c3ccccc3)C(=S)N12` (centres undefined), the growth was 113%. The same measure for `CC1=CC(C)(C)NC(=S)N1c1ccc(Cl)cc1`: 109% and 100%. On to `Cc1nn(-c2nc(-c3cc4ccccc4oc3=O)cs2)c(C)c1N=Nc1ccccc1`, for which the growth is 114%. As for `Cc1nc(Nc2ncc(C(=O)Nc3c(C)cccc3Cl)s2)cc(N2CCN(CCO)CC2)n1`, the figure is -1.08% (active) and -9.83% (active); as for `COc1ccc(-c2ccc(-c3ccc(C(=N)N)cn3)s2)cc1Cl`, -51.7% (active). For `CNC(=O)c1cc(Oc2ccc3nc(NC(=O)Nc4ccc(C(F)(F)F)cc4)sc3c2)ccn1`, the growth was 58.7%. Take `COc1ccc(CCNC(=O)COc2cc3c(Nc4ccc(F)c(Cl)c4)ncnc3cc2OC)cc1OC`: the growth is 102%. As to `Cc1ccc(S(=O)(=O)Nc2cc(Sc3ccccc3)c(O)c3ccccc23)cc1`, the growth was 108%. As to `Nc1nc(Nc2cccnc2)sc1C(=O)c1ccccc1F`, the growth is 20.5%. On to `O=C(Cn1cc(CN2CCN(c3ccnc4cc(Cl)ccc34)CC2)nn1)Nc1cccc([N+](=O)[O-])c1`, for which the growth was 101%. As for `CCOc1nc(-c2ccccc2)cc2c(O)c(C(=O)N/N=C/c3ccc(N(C)C)cc3)[nH]c(=O)c12`, the growth was 229%.
